Experimental findings from PubChem BioAssay (NCI) are described below.

Each structure is given as a SMILES string. The panel holds about 83,000 compounds, 20% with a hit somewhere; the sample as a whole holds those more often.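 Activity criterion: percent growth below 10, measured after cells in 96-well plates were exposed to a single compound concentration for 48 hours.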 The source made the active and inactive calls.

For the assay, the system named is U251 CNS. Nature of the assay: NCI-60 one-dose screen, 48 h (100 = growth as untreated, 0 = no growth, -100 = all killed). The settings on record: 10 µM unless noted. As to the method: Growth inhibition of the U251 human tumor cell line is measured as a screen for anti-cancer activity. Cells are grown in 96 well plates and exposed to the test compound for 48 hours. Compounds are tested at a single concentration, which is 10^-5 M for most compounds. The reported endpoint is percent growth (GI% or GIPRCNT), where numbers from 0 - 100% represent growth inhibition, and numbers from -100% - 0 represent cell death. For example, a value of 40 represents 60% growth inhibition. A value of 0 means no net growth occurred over the course of the experiment. A value of -40 indicates 40% of cells at the beginning of the experiment died by the end of the experiment. A value of -100 means all cells are dead at the end of the experiment.
NCI-60 Human Tumor Cell Lines Screen was performed using the standard one-dose NCI protocol, which is described in more detail at https://dtp.cancer.gov/discovery_development/nci-60/default.htm.
Compounds with GIPRCNT values below 10 were considered active. Activity score was based on GIPRCNT using the following formula: […]
Score is 0 for GIPRCNT values of 100 or above, 50 for GIPRCNT values of 0, and 100 for GIPRCNT values of -100.
As to `C[C@@H](Oc1cc(-c2cnn(C3CC4(CCNCC4)C3)c2)cnc1N)c1c(F)ccc(Cl)c1Cl`, the growth was 12.1% (inactive).

Take `N#CC1=C(N)Oc2cc(N)ccc2C1c1ccc(F)cc1` (stereo not given): the growth is 83.4% (inactive).

Take `CN1CCN(c2nc(-c3ccncc3)nc3sc4c(c23)CCCCCC4)CC1`: the growth was 63.5% (inactive).

As to `CCCCCCCC/C=C\CCCCCCCCOc1cccc(CC(=O)NCC[N+](C)(C)C)c1`, the growth was 46.2% (inactive).

In the case of `COc1cccc(C2C3=C(COC3=O)N(CCO)c3cc4c(cc32)OCO4)c1` (stereo not given), the growth is 18.2% (inactive).

For the compound `O=[N+]([O-])c1cc2c(cc1Br)-c1ccccc1C2`, the growth is 98.5% (inactive).

`Nc1nc2c(s1)CCc1c-2c(Br)n(Cc2ccccc2)c1Br`: the growth was 91.6% (inactive).

Take `Cc1ccc(S(=O)(=O)N2CCc3ccc(O)c4c3C2CCc2ccccc2-4)cc1` (stereo not given): the growth was 102% (inactive).

For the compound `COc1cc(C(=O)N(C(C)C)C2CCCCC2)cc(OC)c1OC`, the growth was 102% (inactive).

As for `COc1ccc(C2SC(C)C(=O)N2CCc2cccs2)cc1OC` (stereo not given), the growth was 83.2% (inactive).

For `Cn1c2ccccc2c2nn(C(=O)c3ccccc3)c(=O)nc21`, the growth is 112% (inactive).

For `O=C(O)C[C@H](O)C[C@H](O)/C=C/c1c(C2CC2)nc2ccccc2c1-c1ccc(F)cc1`, the growth was 42.8% (inactive).

As for `COc1cc(/C=C/C(=O)CC(=O)/C=C/c2cc(Br)c(OC)c(OC)c2)cc(Br)c1OC`, the growth is 105% (inactive).

Take `CCN(c1ccc(C(=O)N2CCN(c3ccccc3)CC2)cc1)S(C)(=O)=O`: the growth is 105% (inactive).

In the case of `O=S(=O)(OCCO)c1ccccc1`, the growth was 106% (inactive).

For `Cc1nc2cc(Nc3nc(Nc4ccc(F)cc4)nc(N4CCCC4)n3)ccc2n1Cc1ccccc1`, the growth is -70.9% (active).

For the compound `COC(=O)c1c2c(c(C)[n+]([O-])c1C)C(=O)C=C(NCc1cccc(OC)c1)C2=O`, the growth was -39.3% (active).

In the case of `O=C(COc1ccc(/C=C2\CSc3ccccc3C2=O)cc1)c1ccc(Cl)cc1`, the growth was 104% (inactive).

In the case of `CCCCCCCCCCCCCCn1c2ccccc2c2c3c(c4c5cc(OC)ccc5oc4c21)C(=O)NC3=O`, the growth was 99.8% (inactive).

Regarding `Nc1cc2[nH]c(=O)c3ccccc3c2cc1Br`, the growth is 84% (inactive).

Turning to `COc1cccc(OC(=O)c2ccccc2)c1OC(=O)c1ccccc1`, the growth is 49.2% (inactive).

As to `C=CC(=O)N1CC2(CCC(n3nc(-c4ccc(Oc5ccccc5)cc4)c4c(N)ncnc43)CC2)C1`, the growth was -73.8% (active).

As for `CC(=O)N(CC(O)CO)c1c(I)c(C(=O)NCCO)c(I)c(C(=O)NCC(O)CO)c1I` (stereo not given), the growth was 100% (inactive).

In the case of `Cc1cccc2c(=O)c3c(sc12)c(NCCCN)nc1ccccc13`, the growth is 1.33% (active).

Turning to `COc1cc(-c2nc3ccccc3o2)cc(CN2CCN(c3ccccc3)CC2)c1O`, the growth is 52.6% (inactive).

In the case of `Clc1ccc(C2=NN(c3ccccc3)[C@H](c3cn(-c4ccccc4)nc3-c3ccccc3)C2)cc1`, the growth was 93.1% (inactive).

As to `Cc1nc(NN)c([N+](=O)[O-])c(NN)n1`, the growth was 102% (inactive).

Consider `CCOc1ccc(-c2cnnn2-c2nonc2-n2cccc2)cc1`, for which the growth was 17.6% (inactive).

Turning to `Oc1ccc(Cl)cc1CNc1nc2ccccc2[nH]1`, the growth was 55% (inactive).

With `COc1cc(/C=C/C(=O)C(=Cc2ccc(F)c(F)c2)C(=O)/C=C/c2ccc(O)c(OC)c2)ccc1O`, the growth was 18.8% (inactive).

Consider `Fc1c[c-]c(-c2ccccn2)c(F)c1.Fc1c[c-]c(-c2ccccn2)c(F)c1.[Cl][Pt+].[Cl][Pt+].c1ccc([PH+](C[PH+](c2ccccc2)c2ccccc2)c2ccccc2)cc1`, for which the growth is 15% (inactive).

`C[C@]1(CO)C[C@@H](O)C[C@]2(C)[C@@H]1CC[C@@]13C[C@@H]4[C@@H](C[C@H]12)[C@]4(C)C3`: the growth was 104% (inactive).

`COc1ccc(NC(=O)COc2ccccc2)c(C(N)=O)c1`: the growth was 9.36% (active).

`CC(C)(C)[Si](C)(C)OC1[C@@H](CNC(=O)NC(=O)CCl)O[C@@H](n2cnc3c(N)ncnc32)[C@H]1O[Si](C)(C)C(C)(C)C` (stereo not given in full): the growth is -81% (active).

`COc1cc2cc(Oc3ccc(NC(=O)Nc4cccc(C(F)(F)F)c4)cc3)c(C)nc2cc1OCCN1CCCCC1`: the growth is -82.4% (active).

For `CCCCC/C=C\C/C=C/CCCCCCCCNC(=O)Nc1ccc([N+](=O)[O-])cc1`, the growth is 51.3% (inactive).

Take `CCN1C(=O)C2(Nc3ccccc3S2)c2cc(C)ccc21` (stereo not given): the growth is 97.5% (inactive).

`CC(=O)Nc1ccc(Sc2ccc([N+](=O)[O-])o2)cc1`: the growth is 31.9% (inactive).

Regarding `O=C(c1ccc2ncc(-c3nc(NC4CC4)ncc3F)n2c1)N1CCOCC1`, the growth was 28.6% (inactive).

On to `O=C1/C(=C/c2ccc(Cl)cc2)CN(Cc2cn(CCCNc3ccnc4cc(Cl)ccc34)nn2)C/C1=C\c1ccc(Cl)cc1`, for which the growth is -91.9% (active).
